Measured values: PubChem BioAssay (EPA / NIEHS)
Inconclusive results are not listed. Active and inactive are the calls of the source. How the source made its calls, unless noted: active means hit-call score of the fitted dose curve at least 0.9, where 1 is the maximum; inactive means score below 0.9.

Assays:
[1] = CCTE_Harrill_HTTr_Viability_MCF7: CCTE's 6-hour Cell Viability Assessment for the High-Throughput Transcriptomics (HTTr) Platform, in MCF-7 cells cultured in DMEM + 10% fetal bovine serum, Harrill Lab (AID 2284010)
Summary of the method: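 Propidium iodide exclusion, imaged by high-content analysis, gauged viability after a six-hour exposure across eight concentrations. Cells were MCF-7 grown in DMEM with 10% fetal bovine serum; fits run in both directions against DMSO.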

[2] = CCTE_Harrill_HTTr_Apoptosis_MCF7: CCTE's 6-hour Apoptosis Assessment for the High-Throughput Transcriptomics (HTTr) Platform, in MCF-7 cells cultured in DMEM + 10% fetal bovine serum, Harrill Lab (AID 2284011)
Summary of the method: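 Cells are dosed with test chemicals at eight concentrations and imaged 6 hours later for caspase-3/7 activity using a green fluorogenic detection reagent. Activity is fitted in both directions against DMSO controls.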

[3] = CCTE_Harrill_HTTr_CellCount_MCF7: CCTE's Cell Proliferation Assessment for the High-Throughput Transcriptomics (HTTr) Platform, Harrill Lab (AID 2284012; active means hit-call score of the fitted dose curve at least 0.9, where 1 is the maximum;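 further: cells exposed to compound for six hours; intended direction is loss of nuclei count meaning fewer cells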)
Summary of the method: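 Cell count from high-content imaging of Hoechst-labeled nuclei serves as viability/growth readout. Chemicals were applied to MCF-7 cells in eight concentrations for six hours, with fitting in both directions relative to DMSO.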

| SMILES | outcome [1] | outcome [2] | outcome [3] |
| --- | --- | --- | --- |
| C1CCC(SSC2CCCCC2)CC1 | inactive | inactive |  |
| CC1(C)CC(N=C=O)CC(C)(CN=C=O)C1 (stereo not given) | inactive |  |  |
| COc1ccc(C)cc1N | inactive | inactive | inactive |
| Cc1cccc(Nc2cc(Cl)nc(SCC(=O)O)n2)c1C | inactive | inactive |  |
| O=c1c(O)c(-c2ccc(O)c(O)c2)oc2cc(O)cc(O)c12 | inactive | inactive |  |
| OC[C@@H](O)[C@@H](O)[C@H](O)[C@H](O)CO | inactive | inactive | inactive |
| Cc1oc(-c2ccccc2)nc1CCOc1cccc2c1ccn2CCC(=O)O | inactive |  |  |
| Cc1cc(=O)[nH]c(=S)[nH]1 | inactive | inactive | inactive |
| CCCCCCCCCCCCCCCC | inactive |  |  |
| CC(=O)OC/C=C(\C)CCC=C(C)C | inactive |  |  |
| Cc1ccc(C)c(C)c1 | inactive |  |  |
| COCCOC[C@H](CC1(C(=O)NC2CCC(C(=O)O)CC2)CCCC1)C(=O)Oc1ccc2c(c1)CCC2 (stereo not given in full) | inactive | inactive |  |
| CCCCN(CCCC)CCCC | inactive |  |  |
| CCOc1ccc2c(c1)C(C)=CC(C)(C)N2 | inactive |  |  |
| CCCCOC(=O)CCCCCCCCC(=O)OCCCC | inactive |  |  |
| CNC(=O)[C@H]1O[C@@H](n2cnc3c(NCc4cc(Cl)ccc4OCc4cc(C)no4)ncnc32)[C@H](O)[C@@H]1N | inactive | inactive | inactive |
| Cc1cc(NC(=O)C(=O)O)cc(C)c1Oc1ccc(O)c2c1CCC2 | inactive | inactive |  |
| O=C(OCCCCCOC(=O)c1ccccc1)c1ccccc1 | inactive | inactive | inactive |
| Cc1cccc(C)c1O | inactive |  | inactive |
